Pf growth 48h = Primary qHTS for delayed death inhibitors of the malarial parasite plastid, 48 hour incubation. Potency, µM (series often up to 28.7 µM), inactives show top-dose activity change, negative = inhibition, usual class: inhibitors. 5.9% of 310,000 active. P. falciparum luciferase growth in erythrocytes, 48 h. AID 504832, 2011; also: potency is read from the fitted curve at half-maximal effect
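Firefly luciferase activity from engineered P. falciparum reports growth; inhibitors lower the luminescent signal. Cultures contained 2% hematocrit erythrocytes at 0.1% final parasitemia.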
HCMV antiviral = qHTS Assay for inhibitors of the human cytomegalovirus (HCMV); HFF cells, HCMV-luciferase reporter, 72 h; hits give low values; activity change, negative = inhibition, % at 57.5 µM; 4.5% of 410,000 active; AID 1259415, 2018; in the data active = activity change below about -60%; inconclusive = no clear call, values can overlap the other calls; inactive = above about -39%
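Human foreskin fibroblasts infected with luciferase-reporter HCMV at MOI 1 PFU/cell, compounds at two doses. Luciferase measured 72 h post infection; normalized to buffer-only basal and Salinomycin (10uM) controls.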
Giardia FBPA inh = qHTS Assay for Inhibitors of Fructose-1,6-bisphosphate Aldolase from Giardia Lamblia; Potency, µM (doses to about 59.6 µM), for the others: top-dose activity, negative = inhibition, hits mostly inhibitors; A8B2U2; AID 2451, 2010; purified Giardia FBPA; 0.71% of 290,000 active; also: potency is read from the fitted curve at half-maximal effect; nearly all actives have a fitted effect of over 55% in size
Target sequence (A8B2U2 whole entry, looked up): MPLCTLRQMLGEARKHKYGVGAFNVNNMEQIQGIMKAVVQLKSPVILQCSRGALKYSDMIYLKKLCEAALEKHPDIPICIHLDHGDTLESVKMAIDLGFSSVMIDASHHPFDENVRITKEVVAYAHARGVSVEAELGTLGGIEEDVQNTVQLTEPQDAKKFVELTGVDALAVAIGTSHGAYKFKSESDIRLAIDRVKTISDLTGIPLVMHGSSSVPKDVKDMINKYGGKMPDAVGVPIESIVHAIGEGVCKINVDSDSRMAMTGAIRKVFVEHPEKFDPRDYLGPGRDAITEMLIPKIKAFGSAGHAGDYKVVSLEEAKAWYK
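Giardia FBPA (40 nM reagent) was preincubated 10 min at RT with compound (up to 57.5 uM final), then substrate plus GAPDH/TPI/NAD/arsenate coupling system with diaphorase/resazurin was added; resorufin fluorescence (525/598 nm) was read after 20 min.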
Pf growth 96h = Primary qHTS for delayed death inhibitors of the malarial parasite plastid, 96 hour incubation | P. falciparum luciferase reporter growth, 96 h | Potency, µM (series often up to 28.7 µM), without a hit: top-dose activity change, negative = inhibition, hits mostly inhibitors | 6.9% of 320,000 active; also: potency is read from the fitted curve at half-maximal effect
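Luminescence readout: decreased luciferase signal marks inhibited growth of reporter-expressing P. falciparum in infected red cells (2% hematocrit, 0.05% parasitemia final), exposed to compound two generations (96 h, 37 C, 5% CO2).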
Sm TGR inh = qHTS Assay for the Inhibitors of Schistosoma Mansoni Peroxiredoxins; Schistosoma mansoni thioredoxin glutathione reductase (TGR), Q962Y6; purified TGR, DTNB reduction, TNB absorbance 405 nm; Potency, µM (series often up to 114 µM), for the others: at the top dose activity change, negative = inhibition, most hits filed as inhibitors; 3% of 360,000 active; also: potency is read from the fitted curve at half-maximal effect; nearly all actives have a fitted effect of over 60% in size
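First, TGR (20 nM dispensed) and NADPH were mixed with compound. Second, a 15 min room-temperature incubation followed. Third, further NADPH and then DTNB were added to start the reaction. Finally, TNB absorbance was monitored kinetically.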
Starred values were filed as active, the others as inactive; ? = inconclusive; / = not tested or not shown; ! = not confirmed by another sample; [ ] = dose if it differs, or a comment. A selection: hits, their analogues and other compounds. The true share with any hit is near 14%. Unless noted, calls follow the shape of the dose curve; as a rule, active = well fitted curve in the direction sought with a large enough effect; inconclusive = small, poorly fitted or top-dose-only effect, or another doubt; inactive = no such curve, though single readings can be large; an effect the other way counts as inactive or inconclusive. % is scaled to controls: 0 for no effect and ±100 for the full control effect.

SMILES	Pf growth 48h	HCMV antiviral	Giardia FBPA inh	Pf growth 96h	Sm TGR inh
O=C(Nc1nc2n(n1)C(c1ccc(F)cc1)CC(c1ccccc1)N2)c1ccco1 (stereo not drawn)	-20%	-4	-25%	?	-3%
COc1ccc(C(=O)N2CCc3[nH]nc(-c4ccccc4)c3C2)cc1	-30%	-11	-9%	-22%	1%
CCOC(=O)COc1ccccc1/C=N/O	-3%	13	2%	0%	-3%
O=C(Nc1cccc(F)c1)/C(=C/c1ccco1)NC(=O)c1ccco1	-3%	-36	/	-26%	45µM*
COc1ccc(Cn2cc3c(-c4ccc(F)cc4)nnc-3c3cc(OC)c(OC)cc32)cc1	0.15µM*	14	7%	0.15µM*	-5%
NC(=O)CC(NC(=O)Cc1cccc2ccccc12)c1ccc(NCc2ccc(F)c(F)c2)c([N+](=O)[O-])c1 (stereo not drawn)	?	-8	-1%	-10%	15%
CC(=O)NCCNc1nc(-c2ccccc2CN(C)C)nc2ccccc12	/	/	-7%	/	/
CN(C)S(=O)(=O)c1cccc(NC(=O)c2cc(-c3cccs3)nn2-c2cccc(Cl)c2)c1	?	-106*	-2%	15µM*	-9%
CC(=O)Nc1ccc(N2C(=O)CSC2c2cccc([N+](=O)[O-])c2)cc1 (stereo not drawn)	7%	-31	3%	45%	5%
CC(C)CCC(O)(c1ccccc1)C(CN1CCOCC1)c1ccccc1 (stereo not drawn)	2.9µM*	-67*	6%	7%	-9%
C=CCN1C(=O)/C(=C/C=C2/N(CC)c3ccc(S(=O)(=O)N(C)C)cc3N2CC)SC1=S	?	-10	-23%	-3%	/
COc1cc(/C=C2/C(=O)NN(c3cccc(C)c3)C2=O)ccc1OC(=O)c1ccco1	12%	102	-1%	4.1µM*	?
O=C(N/N=C\C=C\c1ccco1)C1COc2ccccc2O1 (stereo not drawn)	-7%	24	?	-1%	3.2µM*
COc1cccc(-c2cnc3c(c2)C(=O)N([C@H](C)CO)C[C@@H](C)[C@H](CN(C)C(=O)Nc2ccccc2F)O3)c1	/	-19	/	/	/
COc1ccc(S(=O)(=O)N2CCCCCC2)cc1C(=O)NCc1ccc(C)cc1	15µM*	0	/	12µM*	-9%
CC(C)(C)OC(=O)N1CCC(c2c(C(=O)NCCN3CCC(Cc4ccccc4)CC3)cnn2-c2ccccc2)CC1	/	?	/	/	-3%
COc1cccc(/C=C2\NC(=O)NC2=O)c1O	76%	45	-1%	0.93µM*	2%
CCOC(=O)c1c(C)[nH]c(C)c1S(=O)(=O)N(C)CC(=O)NCc1cccc(C)c1	?	-17	/	5.9µM*	-1%
Nc1ccc(-c2cc(-c3cccc(N)c3)nc(-c3ccccc3)n2)cc1	13µM*	?	1%	2.1µM*	0%
COc1cccc2sc(=NC(=O)CS(=O)(=O)c3ccc(F)cc3)n(C)c12	27%	-19	/	29%	-3%
COc1ccc(Cn2c(CCC(=O)Nc3ccc(C)cc3)nc3cccnc32)cc1	/	25	-17%	10µM*	-1%
CCOC(=O)c1[nH]c2ccccc2c1NC(=O)c1ccc(S(=O)(=O)N2CCOCC2)cc1	?	46	3%	15µM*	-1%
CC1CCC2(CC1)NC(=O)N(CC(=O)N1CCN(C(=O)c3ccco3)CC1)C2=O (stereo not drawn)	38%	-11	/	1%	-4%
CCOc1ccccc1CN1CCNC(=O)C1CC(=O)N(C)CCc1ccccn1 (stereo not drawn)	-4%	-23	-9%	?	?
COc1ccc(/C=N/NC(=O)CNS(=O)(=O)c2ccccc2)cc1	-22%	24	/	?	-8%
SMILES	Pf growth 48h	HCMV antiviral	Giardia FBPA inh	Pf growth 96h	Sm TGR inh
CCCOc1ccc(CC2CCC(=O)NC2=O)cc1 (stereo not drawn)	-7%	-69*	4%	-18%	-24%
O=c1[nH]cnc2scc(-c3ccc(Br)cc3)c12	29%	-34	4%	?	2%
CC(C)c1cccc2nc3c(c([Si](C)(C)C)c12)Cn1c-3cccc1=O	/	/	-25%	/	/
CN(C)/C=C/c1c([N+](=O)[O-])c2ccc(O)cc2n1-c1ccccc1	?	-31	-14%	10µM*	?
CCCCOc1cccc(C(=O)NC(=S)Nc2ccc(Cl)c(C(=O)O)c2)c1	-9%	-10	24%	8%	0%
COc1ccc(NC(=S)N2CCN(C(=O)c3ccco3)CC2)cc1	41%	9	?	0.47µM*	-14%
CCCNC(=S)Nc1ccc2nc(-c3ccccn3)c(-c3ccccn3)nc2c1	?	-21	?	?	13µM*
CCOC(=O)C(Cc1ccccc1)(Nc1ccccc1OC)C(O)c1ccc(C#N)cc1 (stereo not drawn)	/	-66*	/	/	/
CC1(C(=O)N2CCC(CO)(Cc3cccc(C(F)(F)F)c3)CC2)CC1	21%	-10	8%	17µM*	18%
CCC/C=C/C(C)O (stereo not drawn)	/	/	2%	/	/
CCCCc1nnc(NC(=O)Cc2ccc(OC)c(S(=O)(=O)N3CCOCC3)c2)s1	10µM*	-18	/	?	?
CCc1ccc(N2C(=O)NC(=O)/C(=C/c3ccsc3)C2=O)cc1	-22%	/	-8%	?	-18%
Cc1ccc(S(=O)(=O)c2nnn3c2nc(NC2CCN(Cc4ccccc4)CC2)c2ccccc23)cc1C	2.9µM*	/	-17%	?	9%
O=C1NC[C@H](CCCCN2C[C@H](Cc3ccccc3)N(CCc3ccccc3)C(=O)C2=O)N(CCC2CCCCC2)C1=O	/	-20	/	/	/
CCc1cc2c(CN3CCN(Cc4ccccc4)CC3)cc(=O)oc2cc1O	?	-39	?	?	10%
CS(=O)(=O)Nc1ccccc1C(=O)OCc1cc(=O)n2nc(C3CCCCC3)sc2n1	/	-36	/	/	2%
O=C(NCCCO)c1ccc2nc(-c3ccco3)c(-c3ccco3)nc2c1	8%	35	?	54%	2.5µM*
Cc1ccc(-c2c(C(=O)N(C)Cc3ccccc3)oc(=O)c3ccccc23)cc1	?	-65*!	-10%	4.7µM*	-2%
Cc1ccc(C(=O)NCCN2C3=NC[C@H](Cc4ccc(O)cc4)N3C[C@H]2Cc2ccc(O)cc2)cc1Br	4.1µM*	-11	-2%	2.9µM*	3%
CC(C)(C)OC(=O)N1CCC(CC2CC(c3cccc(Br)c3)=NO2)(C(=O)NCC2CCCCC2)CC1 (stereo not drawn)	?	-28	10%	?	16%
Nc1ccc2c3c(ccc([N+](=O)[O-])c13)CC2	/	-69*	/	/	/
Cc1cccc(C(=O)Nc2cc(S(=O)(=O)N3CCOCC3)ccc2N2CCCC2)c1	?	3	/	?	-7%
CC(C)c1ccc(NC(=O)CN2C(=O)COc3ccc(S(=O)(=O)N4CCOCC4)cc32)cc1	11%	0	/	-2%	-8%

Screens (PubChem BioAssay)
